Results filed as inconclusive are left out. Activity calls are given as the source filed them. Unless noted, calls follow the shape of the dose curve; as a rule, active = well fitted curve in the direction sought with a large enough effect in the repeat runs; inconclusive = weak or mixed curves; inactive = no such curve, though single readings can be large; an effect the other way counts as inactive or inconclusive.
Columns and labels:
[1] = qHTS assay to identify small molecule agonists of H2AX (AID 1224845; active = well fitted activation curve with a large enough effect in the signal ratio in the repeat runs, not every such curve was filed as active; the % refers to the signal ratio)
Method in brief: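 Phospho-H2AX Ser139 measured by HTRF (ex 320 nm; em 665 and 620 nm) after 24 hr antibody incubation. Compounds, 15 concentrations, 0.76% DMSO, were applied to CHO-K1 cells for 3hr at 37C before lysis.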

[2] = qHTS assay to identify small molecule agonists of the hypoxia (HIF-1) signaling pathway (AID 1224846; active = well fitted activation curve with a large enough effect in the signal ratio in the repeat runs, not every such curve was filed as active; the % refers to the signal ratio)
Method in brief: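 Hypoxia-pathway activation was scored as increased beta-lactamase from an HRE-controlled reporter in ME-180 cells; plated at 2,000 cells per well with 0.5% dialyzed FBS, they were exposed 17 hrs to compounds and then given CCF4-AM.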

[3] = qHTS assay to identify small molecule agonists of H2AX - cell viability counter screen (AID 1224847; calls by dose curve; also: top concentration of the series differs between compounds; nearly all actives have a fitted effect of over 30% in size)
Method in brief: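 Compounds tested at 15 concentrations were incubated 3 hr at 37C with wild-type CHO-K1 cells; cellular ATP-based luminescence (CellTiter-Glo) indicated viability.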

[4] = qHTS assay to identify small molecule antagonists of the estrogen related receptor (ERR) signaling pathway from Tox21 library (AID 1224848); also: nearly all actives have a fitted effect of over 50% in size; also: potency is read from the fitted curve at half-maximal effect
Method in brief: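 Antagonist-mode screen of the Tox21 10K library in an NTP-provided ERR reporter cell line; 18 h compound exposure at 37 C, luminescence measured with ONE-Glo.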

[5] = qHTS RealTime-Glo MT Cell Viability Assay in HEK293 cells - 32 hour (AID 1224868); also: nearly all actives have a fitted effect of over 50% in size; also: potency is read from the fitted curve at half-maximal effect
Method in brief: (§1)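 HEK293 cells were seeded at 600 cells/well together with NanoLuc luciferase and cell-permeant prosubstrate, preincubated 5 h at 37 C/5% CO2, then given compound in DMSO by pintool. Luminescence from viable-cell prosubstrate reduction was read repeatedly over 40 h.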

[6] = A CellTox Green Cytotoxicity Assay to monitor cytotoxicity in HEK293 cells - 40 hour (AID 1224871); also: nearly all actives have a fitted effect of over 45% in size; also: potency is read from the fitted curve at half-maximal effect
Method in brief: (§2)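 Seeding of HEK293 cells together with cytotoxicity dye preceded a 5 h incubation at 37 C/5% CO2. Test compounds in DMSO were then added and fluorescence monitored across 40 h.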

[7] = qHTS RealTime-Glo MT Cell Viability Assay in HEK293 cells - 16 hour (AID 1224872); also: nearly all actives have a fitted effect of over 50% in size; also: potency is read from the fitted curve at half-maximal effect
Method in brief: as §1

[8] = qHTS RealTime-Glo MT Cell Viability Assay in HEK293 cells - 40 hour (AID 1224874); conditions: RealTime-Glo luminescence; max response: hits give low values; also: nearly all actives have a fitted effect of over 50% in size; also: potency is read from the fitted curve at half-maximal effect
Method in brief: (§3)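 Tox21 screen in HEK293 using RealTime-Glo MT chemistry, with cells and reagent co-dispensed. Luminescence proportional to viable cell number was captured at intervals during 40 h compound exposure at 37 C.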

[9] = A CellTox Green Cytotoxicity Assay to monitor cytotoxicity in HEK293 cells - 24 hour (AID 1224875); also: nearly all actives have a fitted effect of over 45% in size; also: potency is read from the fitted curve at half-maximal effect
Method in brief: as §2

[10] = qHTS RealTime-Glo MT Cell Viability Assay in HepG2 cells - 32 hour (AID 1224877); also: nearly all actives have a fitted effect of over 55% in size
Method in brief: (§4)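 HepG2 cells were seeded at 600 cells/well together with NanoLuc luciferase and a cell-permeant prosubstrate, preincubated 5 h at 37 C/5% CO2, then pin-dosed with compounds in DMSO. Nonlytic luminescence from viable cells was read at each time point.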

[11] = qHTS RealTime-Glo MT Cell Viability Assay in HEK293 cells - 0 hour (AID 1224880); also: nearly all actives have a fitted effect of over 45% in size; also: potency is read from the fitted curve at half-maximal effect
Method in brief: as §3

[12] = qHTS RealTime-Glo MT Cell Viability Assay in HepG2 cells - 24 hour (AID 1224867); also: nearly all actives have a fitted effect of over 50% in size
Method in brief: as §4

[13] = A CellTox Green Cytotoxicity Assay to monitor cytotoxicity in HEK293 cells - 0 hour (AID 1224869); also: nearly all actives have a fitted effect of over 50% in size
Method in brief: as §2

[14] = qHTS RealTime-Glo MT Cell Viability Assay in HepG2 cells - 8 hour (AID 1224873); also: nearly all actives have a fitted effect of over 55% in size
Method in brief: (§5)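 Real-time viability: cells seeded at 600 per well together with NanoLuc and cell-permeant prosubstrate, compounds added after 5 h incubation. Luminescence tracked at 0, 8, 16, 24, 32 and 40 h of exposure.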

[15] = A CellTox Green Cytotoxicity Assay to monitor cytotoxicity in HepG2 cells - 16 hour (AID 1224876); also: nearly all actives have a fitted effect of over 45% in size
Method in brief: (§6)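 Nonlytic assay: viable cells exclude the dye, so fluorescence scales with cell death. HepG2 at 600 cells/well, compounds added after 5 h, signal read across 40 h.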

[16] = A CellTox Green Cytotoxicity Assay to monitor cytotoxicity in HepG2 cells - 24 hour (AID 1224878); also: nearly all actives have a fitted effect of over 45% in size
Method in brief: as §6

[17] = A CellTox Green Cytotoxicity Assay to monitor cytotoxicity in HepG2 cells - 40 hour (AID 1224879); also: nearly all actives have a fitted effect of over 40% in size
Method in brief: as §6

[18] = qHTS assay to identify small molecule agonists of the estrogen related receptor (ERR) signaling pathway from Tox21 library (AID 1224849; calls by dose curve; also: nearly all actives have a fitted effect of over 15% in size); conditions: ERR reporter cell line, ONE-Glo luciferase, 18 h; at 92.4 µM (top of the series) unless noted
Method in brief: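 Six hours post-seeding at 37 C/5% CO2, ERR cells receive DMSO-solubilised compounds; after 18 h at 37 C, ONE-Glo reagent is applied and luminescence recorded.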

[19] = qHTS RealTime-Glo MT Cell Viability Assay in HepG2 cells - 40 hour (AID 1224870); also: nearly all actives have a fitted effect of over 50% in size
Method in brief: as §5
% is scaled to controls: 0 for no effect and ±100 for the full control effect.

CCOC(=O)Cc1cccc2ccccc12
inactive: Potency [1] | Potency [2] | Potency [3] | Potency [4] | Potency [5] | Potency [6] | Potency [7] | max response [8] -4.39% | Potency [9] | Potency [10] | Potency [11]

CCCCCCCCCOS(=O)(=O)O
inactive: Potency [1] | Potency [2] | Potency [3] | Potency [12] | Potency [5] | Potency [13] | Potency [6] | Potency [7] | Potency [14] | max response [8] 4.38% | Potency [9] | Potency [15] | Potency [10] | Potency [16] | Potency [17] | Potency [11]

CO[C@@H]1[C@H](OC(=O)/C=C/C=C/C=C/C=C/C(=O)O)CC[C@]2(CO2)[C@H]1[C@@]1(C)O[C@@H]1CC=C(C)C
inactive: Potency [1] | Potency [3] | Potency [4] | activity change, positive = activation [18] -16% | Potency [12] | Potency [13] | Potency [19] | Potency [6] | Potency [14] | max response [8] 18.9% | Potency [9] | Potency [15] | Potency [16] | Potency [17] | Potency [11]

C[C@@H]1C[C@H]2[C@@H]3CCC4=CC(=O)C=C[C@]4(C)[C@@]3(F)[C@@H](O)C[C@]2(C)[C@@]1(O)C(=O)COC(=O)c1ccncc1
inactive: Potency [1] | Potency [2] | Potency [3] | Potency [12] | Potency [5] | Potency [13] | Potency [19] | Potency [6] | Potency [7] | Potency [14] | max response [8] -17.8% | Potency [9] | Potency [15] | Potency [16]
active: Potency [11] 3.01 µM

CC1=CCCC(C)(C)C12CCC(C)O2 (stereo unspecified)
inactive: Potency [1] | Potency [2] | Potency [3] | Potency [12] | Potency [5] | Potency [13] | Potency [19] | Potency [6] | Potency [7] | Potency [14] | max response [8] -12.5% | Potency [9] | Potency [10] | Potency [16] | Potency [11]

COC(=O)c1ccc(I)cc1S(=O)(=O)NC(=O)Nc1nc(C)nc(OC)n1
inactive: Potency [1] | Potency [2] | Potency [3] | Potency [12] | Potency [5] | Potency [13] | Potency [6] | Potency [7] | Potency [14] | max response [8] 0.658% | Potency [9] | Potency [15] | Potency [10] | Potency [16] | Potency [17] | Potency [11]

CN(C)CCN(Cc1ccccc1)c1ccccn1
inactive: Potency [1] | Potency [3] | Potency [12] | Potency [5] | Potency [13] | Potency [19] | Potency [6] | Potency [7] | Potency [14] | max response [8] -27.7% | Potency [9] | Potency [15] | Potency [10] | Potency [16] | Potency [11]

CCCCCCCCCCCCCCCCOS(=O)(=O)O
active: Potency [6] 21.3 µM | Potency [9] 19 µM
inactive: Potency [1] | Potency [2] | activity change, positive = activation [18] -16% [at 42.5 µM] | Potency [12] | Potency [5] | Potency [13] | Potency [19] | Potency [7] | Potency [14] | max response [8] -27.5% | Potency [11]

C=C(C)C(=O)OCCO
inactive: Potency [1] | Potency [2] | Potency [3] | Potency [12] | Potency [5] | Potency [13] | Potency [6] | Potency [7] | Potency [14] | max response [8] 3.51% | Potency [9] | Potency [10] | Potency [16] | Potency [11]

Cc1ccc(C(C)OC(=O)C2(C)CCC(C(=O)O)C2(C)C)cc1 (stereo unspecified)
inactive: Potency [1] | Potency [2] | Potency [3] | Potency [12] | Potency [5] | Potency [13] | Potency [19] | Potency [6] | Potency [7] | Potency [14] | max response [8] 8.96% | Potency [9] | Potency [15] | Potency [10] | Potency [16] | Potency [17] | Potency [11]

COc1cc2c(cc1OC)C(C(C(=O)N(CCc1ccc(OC)c(OC)c1OC)CCc1ccc(OC)c(OC)c1OC)c1ccccc1)=NCC2 (stereo unspecified)
active: Potency [4] 26.6 µM | Potency [5] 3.38 µM | Potency [7] 3.01 µM | Potency [8] 3.38 µM
inactive: Potency [1] | Potency [2] | Potency [3] | activity change, positive = activation [18] -49.6% [at 42.5 µM] | Potency [6] | Potency [9] | Potency [15] | Potency [16] | Potency [17]

CCCCC(=O)OCC(=O)[C@H]1[C@H](C)C[C@H]2[C@@H]3C[C@H](F)C4=CC(=O)C=C[C@]4(C)[C@@]3(F)[C@@H](O)C[C@@]21C
inactive: Potency [1] | Potency [2] | Potency [3] | Potency [12] | Potency [5] | Potency [13] | Potency [19] | Potency [6] | Potency [7] | max response [8] -15.1% | Potency [9] | Potency [15] | Potency [10] | Potency [16] | Potency [17]
active: Potency [11] 4.77 µM

Cc1cc(C(=O)O)ccc1[N+](=O)[O-]
inactive: Potency [1] | Potency [2] | Potency [3] | Potency [12] | Potency [5] | Potency [13] | Potency [6] | Potency [7] | max response [8] 9.13% | Potency [9] | Potency [15] | Potency [10] | Potency [16] | Potency [11]

CC[N+](C)(CC)CCOC(=O)C(O)(c1ccccc1)C1CCCCC1 (stereo unspecified)
inactive: Potency [1] | Potency [2] | Potency [3] | Potency [4] | activity change, positive = activation [18] -2.02% [at 42.5 µM] | Potency [12] | Potency [5] | Potency [6] | Potency [7] | Potency [14] | max response [8] 6.78% | Potency [9] | Potency [15] | Potency [10] | Potency [16] | Potency [17] | Potency [11]

Cc1cccc(C)c1NC(=O)CN(CC(=O)O)CC(=O)O
inactive: Potency [1] | Potency [2] | Potency [3] | Potency [12] | Potency [5] | Potency [13] | Potency [6] | Potency [7] | max response [8] 5.56% | Potency [9] | Potency [15] | Potency [10] | Potency [16] | Potency [11]
